# Measurements published in PubChem BioAssay AID463173 (ICCB-Longwood Screening Facility, Harvard Medical School, 2010).
# About 4,300 (8.3%) of roughly 52,000 compounds were called active. Only a selection was taken, and actives are over-represented in it overall. A number with no mark means an inactive call. No stated cut-off is given here; in the data, active means survival mostly below about 52% (no sharp cut-off); inactive means mostly above about 56%.
# System: DeltatarO mutant
# Assay: S. aureus survival, RN4220 and DeltatarO strains – OD600, teichoic acid synthesis inhibitors, primary screen (AID 463173)
# Details: S. aureus RN4220 wild type/DeltatarO growth, OD600, 18 h, active compounds read low, screened at 18.75 µg/mL (by protocol)
row,Structure (SMILES),survival
1,COc1cc(OC)c(NC(=O)NCc2ccc3c(c2)CCN3C(C)=O)cc1Cl,124%
2,COc1cccc(N=Nc2c(O)[nH]c(=O)[nH]c2=O)c1,101%
3,Cc1cccc(C(=O)NCC(c2ccc3c(c2)OCO3)N2CCOCC2)c1 (stereo not given),73%
4,C/C(Cc1nc2ccccc2[nH]1)=N/Nc1ccccc1,2% (active)
5,Cc1ccc(CNS(=O)(=O)c2ccc(F)c(C(=O)Nc3ccc(C)c(F)c3)c2)cc1,46% (active)
6,Brc1ccc(-c2cc3c(N4CCN(c5ccccc5)CC4)nccn3n2)cc1,194%
7,CCOc1ccccc1C(=O)Nc1cccc(-c2nc3ccccc3s2)c1,41% (active)
8,CCCSc1ncc(Cl)c(C(=O)Nc2ccc(S(=O)(=O)N3CCCCC3C)cc2)n1 (stereo not given),51%
9,CCCOc1cccc(C(=O)N(Cc2cc(OC)c(OC)c(OC)c2)C2CCS(=O)(=O)C2)c1 (stereo not given),43% (active)
10,Cc1ccccc1CCNC(=O)C1CCN(c2nc3ccccc3nc2C(F)(F)F)CC1,72%
11,CN1CCN(C(CNC(=O)c2ccccc2)c2ccc3c(c2)OCO3)CC1 (stereo not given),76%
12,COc1ccc(NC(=O)Cn2c(=O)n(-c3cc(C)cc(C)c3)c(=O)c3oc4ccccc4c32)cc1OC,68%
13,COc1ccc(-c2nc(-c3ccccc3)c(-c3ccc(F)cc3)[nH]2)c(OC)c1C,5% (active)
14,CCc1c(C)sc(NC(=O)c2cc(-c3ccc(OC)c(OC)c3)on2)c1C#N,149%
15,CC(C)CS(=O)(=O)c1oc(-c2ccc(F)cc2)nc1S(=O)(=O)c1ccccc1,-4% (active)
16,COC(=O)CSc1nnc(-c2cccc(O)c2)o1,82%
17,O=C1CC(CSc2nnnn2-c2ccccc2)=NN1,101%
18,O=C(Cn1c(=O)c2cccn2c2ccc(F)cc21)Nc1cccc(F)c1,64%
19,Nc1cc(=O)nc(SCC(=O)Nc2ccc(F)cc2)n1-c1cccc(Cl)c1,145%
20,COc1ccc(CNC(=O)c2cnc3sc(N4CCCC4)nn3c2=O)c(OC)c1,70%
21,CCC1CCCCN1CCCNC(=O)c1ccc2c(c1)sc1nc(-c3ccc(F)cc3)cn12 (stereo not given),14% (active)
22,CCN(CC)c1ccc(NC(=O)C(Cc2ccccc2)NS(=O)(=O)c2ccc(Br)s2)c(C)c1 (stereo not given),117%
23,COC(=O)CNc1cn[nH]c(=O)n1,92%

row,Structure (SMILES),survival
1,CCN(CC)CCn1c2c(c(SCC(=O)Nc3cccc(C(F)(F)F)c3)nc1=O)CCC2,74%
2,COC(=O)c1ccc(Cl)cc1NC(=O)NC(C)c1c(-n2cccc2)sc(C)c1C (stereo not given),19% (active)
3,CCOc1ccc(-c2oc3ccc(C)cc3c(=O)c2O)cc1,91%
4,Cc1ccc(NC(=O)CSc2nc3c(c(=O)[nH]2)CN(Cc2ccccc2)CC3)cc1Cl,70%
5,Cc1ccccc1CSc1nc2cc(C(=O)NC3CCCC3)ccc2c(=O)n1Cc1ccccc1,107%
6,CCCCNC(=O)CCn1c(=O)c2cccn2c2ccc(F)cc21,41% (active)
7,CN(CCCNC(=O)c1cc2c(Cl)nc3ccccc3c2s1)Cc1ccccc1,55%
8,Cc1ccc2oc(C(=O)Nc3c(C(=O)Nc4ccccc4)oc4ccccc34)cc(=O)c2c1,73%
9,CC1CCN(S(=O)(=O)c2cn(CC(=O)Nc3ccc(F)c(Cl)c3)c(=O)c3ccccc23)CC1,73%
10,CN1CCN(Cc2nnnn2CC2CCCO2)CC1 (stereo not given),95%
11,CCN(c1ccccc1)S(=O)(=O)c1nnc(NC(=O)c2cccs2)s1,28% (active)
12,COCCn1c(C)cc(O)c(C(c2ccccc2)N2CCN(C)CC2)c1=O (stereo not given),95%
13,Cc1oc(-c2cccc(Cl)c2)nc1CSCC(=O)NCc1ccccc1Cl,0% (active)
14,CCOC(=O)c1cc(-c2ccc(OC)cc2)n(CCC(=O)NC2CCCCC2)c1C,115%
15,CC(C)CNc1ncnc2onc(-c3ccc(Cl)cc3)c12,71%
16,CCc1ccccc1NC(=O)N1CCOc2ccccc21,106%
17,COc1ccc(-c2cn3nc(N4CCCC(C(=O)Nc5cc(C)cc(C)c5)C4)sc3n2)cc1 (stereo not given),75%
18,O=C(C1CC2c3ccccc3C1c1ccccc12)N1CCOCC1 (stereo not given),86%
19,O=C(CSc1c2c(nc3cc(Cl)ccc13)CCCC2)NCc1ccccc1Cl,75%
20,CCCCSc1nnc2c(n1)OC(c1ccc(C)s1)Nc1ccccc1-2 (stereo not given),41% (active)
21,CCOC(=O)c1ccc(NC2=CC(c3ccc(F)cc3)N(c3ccc(C(=O)OCC)cc3)C2=O)cc1 (stereo not given),66%
22,CCOC(=O)c1scc(-c2ccc(C)cc2)c1S(=O)(=O)Nc1cc(OC)ccc1OC,92%
23,CS(=O)(=O)N1CCC(c2nc(-c3ccc(S(=O)(=O)NCC4CCCO4)cc3)no2)CC1 (stereo not given),85%

row,Structure (SMILES),survival
1,COc1ccc(N2CCN(C(=O)c3nn(-c4ccc(C)cc4)c(=O)n(C)c3=O)CC2)cc1,71%
2,CCOC(=O)c1cc2c(ccn2C)n1Cc1ccc(OC(F)(F)F)cc1,96%
3,CSc1ncc(C(=O)NCc2ccc(C)cc2)c(-c2ccccc2)n1,0% (active)
4,Cc1ccccc1C(=O)NC1CCN(Cc2nnnn2C2CCCC2)CC1,101%
5,Cc1ccc(NC(=O)CN2CCCN(Cc3ccccc3Cl)S2(=O)=O)c(C)c1,17% (active)
6,COc1cc([C@@H]2Nc3c(F)cccc3[C@@H]3C=CC[C@@H]32)cc(Br)c1OC,55%
7,COc1ccc(NC(=O)c2c(NCc3cccs3)sc3c2CCCCC3)c(OC)c1,69%
8,Cc1ccc(/C=C/c2onc(C)c2S(=O)(=O)N2CCC(C(=O)N3CCN(c4cc(C)ccc4C)CC3)CC2)cc1,87%
9,Cc1ccc(C)c(NC(=O)CCc2nc3cccnc3n2Cc2cccs2)c1,73%
10,COc1ccc(CSc2nc3ccncc3n2CC(=O)Nc2ccc(C)c(F)c2)cc1,85%
11,CCN(CC)c1cc(C)nc2nc(-c3ccc(C)cc3)nn12,43% (active)
12,Cc1ccc(CCNC(=O)c2ccc(CS(=O)(=O)Cc3ccccc3F)o2)cc1,72%
13,Cc1ccc(N2C(=O)CCSC23C(=O)N(Cc2ccccc2)c2ccccc23)cc1F (stereo not given),89%
14,CCOC(=O)Cn1c(=O)n(CC2CCCO2)c2nc(-c3ccccc3)nc(C(N)=O)c21 (stereo not given),84%
15,Cc1cc(C)cc(NC(=O)C2CCCN2S(=O)(=O)c2ccc3nc(-c4ccccc4)[nH]c3c2)c1 (stereo not given),38% (active)
16,CC(=O)c1cccc(NC(=O)c2nc(-c3ccc(C)cc3)n3c2CCCCC3)c1,34% (active)
17,O=c1c(S(=O)(=O)c2cccc(Cl)c2)cn(Cc2ccccc2)c2cc(N3CCCCC3)c(F)cc12,89%
18,Cn1c(SCC(=O)O)nc2ccccc21,109%
19,CCOC(=O)CN(Cc1ccccc1)C(C(=O)NC1CCCCC1)c1ccc(OC)cc1 (stereo not given),20% (active)
20,Cc1ccc(C)c(NC(=O)CCc2c(C)nn(-c3ccc(N4CCCC4)nn3)c2C)c1,67%
21,CCOc1ccccc1N1CC(c2nc3ccccc3n2CCOc2ccc(OC)cc2)CC1=O (stereo not given),62%
22,Cc1ccccc1-n1c(=O)c2c3c(sc2n2cnnc12)CCCC3,72%
23,CCN(CC)c1ccc(C2Nc3ccccc3-c3cc(C)nn32)cc1 (stereo not given),7% (active)

row,Structure (SMILES),survival
1,CC1CCc2[nH]nc(C(=O)O)c2C1 (stereo not given),93%
2,CC(C)(C)NS(=O)(=O)c1ccc2oc3ccc(S(=O)(=O)NC(C)(C)C)cc3c2c1,86%
3,Cc1ccc2nc(-c3ccc(NC(=O)COc4ccc(Br)cc4Br)cc3)sc2c1,104%
4,CCn1cc(C(=O)N2CCN(c3ccc(OC)cc3)CC2)c(=O)c2cc(S(=O)(=O)N(C)C3CCCCC3)ccc21,122%
5,COc1ccc(C(=O)Nc2ccc3nc(SCc4ccc(C)cc4)sc3c2)cc1,88%
6,Cc1ccccc1CNC(=O)CN1CCSc2ccccc21,89%
7,Cc1cccc(C)c1Nc1c(-c2ccsc2)nc2ccccn12,43%
8,Cc1ccc(S(=O)(=O)Nc2cc3c(cc2Cl)n(C)c(=O)c(=O)n3C)cc1,83%
9,CCC(c1nnnn1CCc1ccccc1)N(Cc1ccco1)Cc1cc2cc(C)ccc2[nH]c1=O (stereo not given),62%
10,O=C(NC1CCCCC1)c1cccs1,107%
11,COc1ccc(N2CCN(CCCNC(=O)c3ccc4nc(Cc5ccccc5)oc4c3)CC2)cc1,93%
12,CCOc1ccc(NCc2cccn2-c2nnc(N3CCC(C(=O)NC(C)c4ccccc4)CC3)s2)cc1 (stereo not given),74%
13,CCSc1nnc2c(n1)OC(c1ccc(OC)cc1OC)N(C(C)=O)c1ccccc1-2 (stereo not given),58% (active)
14,O=C(NCc1ccccc1)c1nn(-c2ccccc2)nc1CO,108%
15,COc1ccc(-c2noc(CN(C(=O)c3cc(OC)c(OC)cc3OC)C(C)C)n2)cc1,74%
16,COc1ccc(-c2noc(CCC(=O)Nc3ccc(C(F)(F)F)cc3)n2)cc1,86%
17,Cn1c(=O)c2c([nH]c(=O)n2Cc2ccc(Cl)cc2Cl)n(C)c1=O,42% (active)
18,COc1ccc(N(C)S(=O)(=O)c2ccc3c(c2)n(C)c(=O)c(=O)n3C)cc1,86%
19,Cc1ccccc1Oc1nc2c(c(=O)n(C)c(=O)n2C)n1Cc1ccc(Br)cc1,143%
20,Clc1cccc(CSc2nc(NCCc3ccccc3)c3ccccc3n2)c1,102%
21,CCc1ccc(CNC(=O)CN2C(=O)C3CCCCN3c3ccc(C(=O)N4CCCC4)cc32)cc1 (stereo not given),75%
